Sm TGR inh: qHTS Assay for the Inhibitors of Schistosoma Mansoni Peroxiredoxins | Schistosoma mansoni thioredoxin glutathione reductase (TGR), Q962Y6 | purified TGR, DTNB reduction, TNB absorbance 405 nm | Potency, µM (highest dose often 114 µM), for inactives: at the highest dose activity change, negative = inhibition, most hits filed as inhibitors | 360,000 tested, 3% active | AID 485364, 2010; active = well fitted inhibition curve with a large enough effect; inconclusive = small, poorly fitted or top-dose-only effect; inactive = no such curve, though single readings can be large or run the other way; note: % is set by controls: 0 for no effect and ±100 for the full control effect; nearly all actives have a fitted effect of over 60% in size
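First, TGR (20 nM dispensed) and NADPH were mixed with compound. Second, a 15 min room-temperature incubation followed. Third, further NADPH and then DTNB were added to start the reaction. Finally, TNB absorbance was monitored kinetically.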
SARS PLpro yeast: qHTS of Yeast-based Assay for SARS-CoV PLP; S. cerevisiae expressing SARS-CoV PLpro, growth rescue; Potency, µM (doses to about 32.9 µM), for inactives: at the top dose activity, positive = growth rescue, most hits filed as activators; 330,000 tested, 0.19% active; AID 485353, 2010; calls by dose curve; note: 0% is about no effect; nearly all actives have a fitted effect of over 55% in size
* marks the source's active call; other numbers are inactive results. Compounds with a hit are over-represented: about 3% of the library has one in this group of screens. Potency is the fitted concentration of half-maximal effect.

CCCCS(=O)(=O)/C=C\C1C2C=CC(C2)C1S(=O)(=O)CCCC (centres undefined) was read as Sm TGR inh 2% and SARS PLpro yeast -2%.
`Cc1ccc(NC(=O)C2CCN(c3cc(C)nc4c(-c5ccc(Cl)cc5)c(C)nn34)CC2)c(C)c1` gave Sm TGR inh 2%.
Cc1ccc(S(=O)(=O)NCC2CCCO2)cc1 (centres undefined) was read as Sm TGR inh 3% and SARS PLpro yeast 1%.
For CC(=O)c1c(C)[nH]c(C2=NNC(=NCc3ccccc3)SC2)c1C the results were Sm TGR inh 11µM* and SARS PLpro yeast -2%.
For Cc1ccc(S(=O)(=O)c2nc(-c3ccccc3)oc2NCCN2CCOCC2)cc1 the results were Sm TGR inh 45µM* and SARS PLpro yeast 3%.
`O=C(Cc1c(Cl)cccc1Cl)NCCc1ccc(Cl)cc1` gave Sm TGR inh 2% and SARS PLpro yeast -7%.
For CCc1ccc(NCc2cc3ccc(OC)cc3n(CC(=O)Nc3ccc(C)c(Cl)c3)c2=O)cc1 the results were Sm TGR inh 3%.
`O=C(O)Cc1ccc(O)c(O)c1` gave Sm TGR inh 0.89µM* and SARS PLpro yeast 0%.
Screening COc1cc(NC(=O)Nc2cccc(C(C)=O)c2)cc(OC)c1OC returned Sm TGR inh -2% and SARS PLpro yeast 15%.
For CCOC(=O)c1[nH]c(C)c(/C(O)=C2\C(=O)C(=O)N(CCN3CCOCC3)C2c2ccco2)c1C (centres undefined) the results were SARS PLpro yeast 0%.
`O=c1[nH]c(=O)n(Cc2ccccc2)c(O)c1C=Nc1ccc(CN2CCOCC2)cc1` gave Sm TGR inh 35µM* and SARS PLpro yeast 5%.
For CCOC(=O)c1ccc(N2C(=O)CC(Sc3nc(C)cc(C)n3)C2=O)cc1 (centres undefined) the results were Sm TGR inh -19% and SARS PLpro yeast -1%.
Screening O=C(O)c1cnn2c(C(F)(F)F)cc(-c3ccco3)nc12 returned Sm TGR inh inconclusive and SARS PLpro yeast -1%.
`COCCC(=O)Nc1ccc2c(c1)CN(C(=O)c1ccc(CSC)o1)CC2` gave Sm TGR inh 45µM* and SARS PLpro yeast -4%.
For CCc1cccc(NC(=O)CSC2=NS(=O)(=O)c3ccccc32)c1 the results were Sm TGR inh 3.2µM* and SARS PLpro yeast -8%.
`NS(=O)(=O)c1ccc(NC(=S)Nc2ccc(C(=O)N3CCCCC3)cc2)cc1` gave Sm TGR inh 45µM* and SARS PLpro yeast 0%.
Screening CN1CCCN(CC(O)COCc2cccs2)CC1 (centres undefined) returned Sm TGR inh 50µM* and SARS PLpro yeast 10%.
COc1cc(CNc2ncc(-c3ccc(Br)cc3)n2C)cc(OC)c1O was read as Sm TGR inh 16µM* and SARS PLpro yeast 2%.
O=C(CN1CCOCC1)N1CCc2ccccc2C(c2ccccc2)C1 (centres undefined) was read as Sm TGR inh -29% and SARS PLpro yeast 7%.
Screening O=[N+]([O-])C1=CC=C2C(=NC3(CCCCC3)N2O)C1=NCCc1ccccc1 returned Sm TGR inh 45µM* and SARS PLpro yeast -2%.
For CCNC(=S)Nc1ccc(C)c(S(=O)(=O)Nc2ccccc2OC)c1 the results were Sm TGR inh 2.8µM* and SARS PLpro yeast 0%.
`CCCS(=O)(=O)c1nc(S(=O)(=O)c2ccc(C)cc2)c(N(C)Cc2ccccc2)s1` gave Sm TGR inh 1%.
For O=C(Nc1ccc2snnc2c1)N1CCOCC1 the results were Sm TGR inh 0% and SARS PLpro yeast 0%.
`COc1ccc(Br)cc1CNC(=O)CCCn1c(=O)c2cccn2c2ccccc21` gave Sm TGR inh -13%.
Cc1c(NS(=O)(=O)c2cccc(C(=O)O)c2)c(=O)n(-c2ccccc2)n1C was read as Sm TGR inh -17% and SARS PLpro yeast -5%.
`CCOC(=O)CSc1nc2ccc(NC(=O)COc3ccc(F)cc3)cc2s1` gave Sm TGR inh 3%.
C#CCOCCOCCOCCNc1nc(N2CCN(C(=O)[C@H](CCCCN)n3cc([C@@H](N)[C@H](C)CC)nn3)CC2)nc(N2CCN(C(=O)[C@H](CCC(=O)O)n3cc([C@@H](N)CCCCN)nn3)CC2)n1 was read as SARS PLpro yeast -8%.
For O=C(COC(=O)/C=C/c1ccc(F)cc1)NCc1ccc2c(c1)OCO2 the results were SARS PLpro yeast -12%.
CCCOc1ccc(C(=O)Nc2cc3nn(-c4ccc(CC)cc4)nc3cc2C)cc1 was read as Sm TGR inh 1%.
`O=[N+]([O-])c1ccc(Sc2nnnn2-c2ccccc2)nc1` gave Sm TGR inh 14µM* and SARS PLpro yeast -17%.
Screening CC(=O)CCc1oc2ccc(NC(C)=O)cc2c1-c1ccc(C)o1 returned Sm TGR inh 20µM* and SARS PLpro yeast -30%.
For O=C(NCCc1ccccc1)c1ccc2c(c1)nc1n2CCOC1 the results were Sm TGR inh -3%.
O=C(NCc1ccc2c(c1)CCN2C(=O)c1ccncc1)c1cccc(Cl)c1 was read as Sm TGR inh 3%.
For O=C(NCc1nc2cccnc2n1Cc1ccc(F)cc1)c1ccccc1C(F)(F)F the results were Sm TGR inh -2%.
`CN1CCC(=O)N([C@H](CSc2ccccc2)Cc2ccccc2)CC1` gave Sm TGR inh -24% and SARS PLpro yeast 7%.
Screening Cc1cccn2c(=O)c3cc(C#N)c(=O)n(-c4nnc(SCc5ccc(Cl)cc5)s4)c3nc12 returned Sm TGR inh 2%.
Screening O=C(CN1N=C(c2ccccc2)CCC1=O)NCc1ccc(F)cc1Cl returned Sm TGR inh 9%.
For CCOc1ccc(C(=O)Nc2ccc(CN3CCOCC3)cc2)cc1Br the results were Sm TGR inh -1% and SARS PLpro yeast -7%.
C[C@H](NC(=O)c1ccccc1)C(=O)N1CCN(Cc2ccc3c(c2)OCO3)CC1 was read as SARS PLpro yeast -13%.
COc1cc([C@H]2OC[C@H]3[C@@H]2CO[C@H]3c2ccc(O)c(OC)c2)ccc1O was read as SARS PLpro yeast 1%.
`Cc1ccc(NC(=O)c2cc(C(C)(C)C)nn2Cc2ccccc2)cc1` gave Sm TGR inh 2% and SARS PLpro yeast -2%.
Screening CC(=O)Nc1ccc(S(=O)(=O)N(C)CC(=O)OCC(=O)N2CCN(C(=O)c3ccco3)CC2)cc1 returned Sm TGR inh 50µM* and SARS PLpro yeast 0%.
Cc1cccc(N2CCN(C(=O)c3c(C)oc4nc(C)nc(N5CCCC5)c34)CC2C)c1 (centres undefined) was read as Sm TGR inh 1%.
O=C(NCc1noc2ccccc12)N1CCN(c2ccccc2)CC1 was read as Sm TGR inh 4%.
Screening CN(C)CCCN(C(=O)CCOc1ccccc1)c1nc2ccc(F)cc2s1 returned Sm TGR inh 0.63µM* and SARS PLpro yeast -3%.
O=C(OC[C@H]1O[C@@H](OC(=O)c2cc(O)c(O)c(OC(=O)c3cc(O)c(O)c(O)c3)c2)[C@H](OC(=O)c2cc(O)c(O)c(OC(=O)c3cc(O)c(O)c(O)c3)c2)[C@@H](OC(=O)c2cc(O)c(O)c(OC(=O)c3cc(O)c(O)c(O)c3)c2)[C@@H]1OC(=O)c1cc(O)c(O)c(OC(=O)c2cc(O)c(O)c(O)c2)c1)c1cc(O)c(O)c(OC(=O)c2cc(O)c(O)c(O)c2)c1 was read as Sm TGR inh 45µM* and SARS PLpro yeast 4%.
CC(=O)c1ccc(N2C(=O)C3C4C=CC(CC4)C3C2=O)cc1 (centres undefined) was read as Sm TGR inh 12% and SARS PLpro yeast 1%.
`O=C1/C(=C/c2ccncc2)SC(=S)N1C1CCCCC1` gave Sm TGR inh -15% and SARS PLpro yeast 1%.
`O=C(O)[C@@H]1Cc2ccccc2N1` gave Sm TGR inh 56µM* and SARS PLpro yeast 0%.
`Cc1ccc(C)c(NC(=O)C(Cc2ccccc2)n2cccc2)c1` (centres undefined) gave Sm TGR inh 0%.
`COc1ccc(C)cc1NC(=O)NCCn1nnc2cc(S(=O)(=O)N(C)C)ccc21` gave Sm TGR inh -6%.
`O=C(O)COc1ccccc1/C=N/NC(=O)c1cc(-c2ccccc2)nc2ccccc12` gave Sm TGR inh -7% and SARS PLpro yeast -1%.
CCc1nn(CC(=O)NC(C)CCc2ccccc2)c(=O)c2cc3c(OC)cccc3n12 (centres undefined) was read as Sm TGR inh 7%.
Cc1oc(-c2ccc(Cl)cc2)nc1CS(=O)CC(=O)NCCCN1CCN(Cc2ccccc2)CC1 (centres undefined) was read as Sm TGR inh -6% and SARS PLpro yeast -1%.

Source: PubChem BioAssay
